Records with an inconclusive call do not appear. Active and inactive are the calls of the source. The call rests on the fitted dose curve; in most records, active means well fitted inhibition curve with a large enough effect; inconclusive means small, poorly fitted or top-dose-only effect; inactive means flat fitted curve, though single readings scatter.
On the % scale 0 is the no-effect control and ±100 the full control effect; potency means the concentration at half of the fitted maximal effect.

The first experiment relates to KB-3-1. Description: Cytotoxic Profiling of Annotated Libraries Using Quantitative High-Throughput Screening (AID 1296008). Further: nearly all actives have a fitted effect of over 60% in size. To be noted: Five cell lines viability, CellTiter-Glo ATP luminescence, 48-72 h; max response: active compounds read low. The method, boiled down: (§1)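 Cytotoxicity was measured as CellTiter-Glo ATP luminescence, read after 10 min at room temperature. Compound treatment of the cells lasted 48 or 72 hr at 37 degrees Celsius in a qHTS format.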
A general note: ATP-based viability assays read luminescence as a measure of living cells.
For `CC1=CC(=O)[C@@H](O)[C@]2(C)C3[C@@H](O)[C@@H]4OC(=O)[C@@H]([C@H]4C)[C@]3(C)C(=O)C[C@@H]12` (stereo partly specified), the Potency was 4530 nM (active).
Same read-out and setting: for `CC[C@@H]1C[C@H]2CC[C@H](O2)[C@H](C)C(=O)O[C@@H](C)C[C@@H]2CC[C@@H](O2)[C@@H](C)C(=O)O[C@H](CC)C[C@H]2CC[C@H](O2)[C@H](C)C(=O)O[C@@H](C)C[C@@H]2CC[C@@H](O2)[C@@H](C)C(=O)O1` the value was 38.5 nM (active); for `N#Cc1cn([C@@H]2O[C@H](CO)[C@H](O)[C@@H]2O)c2ncnc(N)c12`, 36.6 nM (active).

For a further experiment, the system named is NIH3T3. The description is as above. To be noted: Five cell lines viability, CellTiter-Glo ATP luminescence, 48-72 h; max response: active compounds read low. The essentials: as §1
As to `CC(=O)O[C@@H]1[C@@H](O)[C@H]2O[C@@H]3C=C(C)[C@@H](O)C[C@]3(CO)[C@]1(C)[C@]21CO1`, the Potency was 904 nM (active).
In the case of `COc1ccc2c3c([nH]c2c1)C(C=C(C)C)N1C(=O)C2CCCN2C(=O)C1C3` (stereo unspecified), the max response is -20.2% (inactive).
On to `C[C@@H]1C[C@@H](O)[C@]2(O)O[C@@H]3C[C@@]4(C=O)C(CC[C@@H]5C4CC[C@]4(C)[C@@](O)(C6=CC(=O)OC6)CC[C@]54O)C[C@H]3OC2O1` (stereo partly specified), for which the max response is -15.7% (inactive).
`CC(=O)OC[C@]12C[C@H](OC(=O)CC(C)C)C(C)=C[C@H]1O[C@@H]1[C@H](O)[C@@H](OC(C)=O)[C@@]2(C)[C@@]12CO2`: the Potency is 50.2 nM (active).
Still for that read-out and setting: for `CC[C@H](C)[C@H](NC(=O)[C@H]1CCCCN1C)C(=O)N(COC(=O)CC(C)C)[C@H](C[C@@H](OC(C)=O)c1nc(C(=O)N[C@@H](Cc2ccc(O)cc2)C[C@H](C)C(=O)O)cs1)C(C)C` the value was 1.2 nM (active); for `CC1=C[C@H]2O[C@@H]3C[C@H]4OC(=O)/C=C/C=C/C(=O)OCC/C(C)=C/C(=O)OC[C@@]2(CC1)[C@]4(C)[C@]31CO1`, 28.2 nM (active).
On to `CC(=O)OC[C@]12C[C@H](OC(=O)CC(C)C)C(C)=C[C@H]1O[C@@H]1[C@H](O)[C@@H](O)[C@@]2(C)[C@]12CO2`, for which the Potency was 100 nM (active).
Regarding `CC(=O)OC[C@]12C[C@H](OC(=O)CC(C)C)C(C)=C[C@H]1O[C@@H]1[C@H](O)C[C@@]2(C)[C@]12CO2`, the Potency is 893 nM (active).
With `COC1CC(O[C@H]2CC[C@]3(C)C4CC[C@]5(C)[C@@H](C6=CC(=O)OC6)[C@@H](OC(C)=O)C[C@]5(O)C4CC[C@@H]3C2)OC(C)C1O[C@@H]1O[C@H](CO)[C@@H](O)[C@H](O)[C@H]1O` (stereo partly specified), the max response was 4.46% (inactive).
`Cc1c(Cl)c(OCC(=O)N2CCN(C)CC2)nc2sc(C(=O)NC3CC3)c(N)c12`: the max response was 0.637% (inactive).
Turning to `CO[C@H]1[C@H](O)[C@H](O[C@H]2CC[C@]3(C=O)C4CC[C@]5(C)[C@H](C6=CC(=O)OC6)CC[C@]5(O)C4CC[C@@H]3C2)O[C@@H](C)[C@@H]1O` (stereo partly specified), the max response is -5% (inactive).
Still for that read-out and setting: for `C[C@H]1O[C@@H](O[C@H]2CC[C@]3(C=O)C4CC[C@]5(C)[C@@H](C6=CC(=O)OC6)CC[C@]5(O)[C@@H]4CC[C@]3(O)C2)C[C@@H](O)[C@@H]1O` (stereo partly specified) the value was -1.6% (inactive).
As to `COC1CC(O[C@H]2CC[C@]3(C=O)C4CC[C@]5(C)[C@@H](C6=CC(=O)OC6)CC[C@]5(O)[C@@H]4CC[C@@H]3C2)OC(C)C1O[C@@H]1O[C@H](CO)[C@@H](O[C@@H]2O[C@H](CO)[C@@H](O)[C@H](O)[C@H]2O)[C@H](O)[C@H]1O` (stereo partly specified), the max response was 3.23% (inactive).
On the same count and under the same terms, for `C[C@H]1O[C@@H](O[C@H]2CC[C@]3(CO)C4CC[C@]5(C)[C@@H](C6=CC(=O)OC6)CC[C@]5(O)[C@@H]4CC[C@H]3C2)[C@H](O)[C@H](O)[C@@H]1O[C@@H]1O[C@H](CO)[C@@H](O)[C@H](O)[C@H]1O` (stereo partly specified) the value was -2.67% (inactive); for `C[C@H]1O[C@@H](n2cnc3c(N)ncnc32)C[C@@H]1O`, 1.47% (inactive); for `CO[C@@H]1C[C@H](O[C@H]2CC[C@@]3(C)C(CCC4C3CC[C@]3(C)[C@@H](C5=CC(=O)OC5)[C@@H](OC(C)=O)CC43O)C2)O[C@H](C)[C@@H]1O[C@H]1O[C@H](CO[C@@H]2O[C@H](CO)[C@@H](O)[C@H](O)[C@H]2O)[C@@H](O)[C@H](O)[C@H]1O` (stereo partly specified), -8.42% (inactive).
Turning to `CC1=CC2OC3[C@H](O)C[C@@](C)([C@]34CO4)[C@@]2(CO)[C@H](O)C1=O` (stereo partly specified), the Potency was 1300 nM (active).
As for `CC(=O)O[C@H]1CC[C@@]2(CI)C(=CC[C@@H]3[C@@H]2CC[C@]2(C)C(=O)CC[C@@H]32)C1`, the max response is 0.959% (inactive).

Values taken from PubChem BioAssay (NCATS).
